Sampled rows, rich in hits. Any-hit rate of the full collection: about 3.8%.
Yeast superoxide = lowers age-related superoxide in aged yeast cells; AID 2690; 330,000 compounds, 0.18% hits; S. cerevisiae aged cells, superoxide DHE fluorescence; active compounds read low; superoxide response (% of plate mean), % at 10 µM;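 active = superoxide response under a set limit, about three screen SD below normal, cut at about 65% in these data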;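 note: yeast aged for seven days with compound at 30 °C before DHE staining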
Mot1-301 SUMO = SUMOylation pathway inhibition by Mot1-301 growth rescue; AID 2716; S. cerevisiae Mot1-301 growth rescue, ATP luminescence, 38.5C; percent above DMSO median, 100 means doubled; growth rescue, % at 18.8 µM; 320,000 compounds, 1% hits;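 active = every valid replicate shows activation above 250% relative to neutral control wells; inactive = the rest, any valid replicate at or below 250%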
FAS TE block = inhibitors of human fatty acid synthase thioesterase domain; P49327; recombinant FAS-TE, OMFH fluorogenic substrate, fluorescence endpoint; inhibition, % at 15 µM; 360,000 compounds, 0.67% hits;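 active = compounds whose normalised, plate-corrected inhibition of enzyme fluorescence in the single-dose primary screen is 50% or more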
MPTP block = blocks calcium-induced mitochondrial swelling | isolated mouse mitochondria, Ca2+ swelling absorbance, 30 min | inhibition, % at 10 µM | 360,000 compounds, 1.4% hits | AID 602449;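 active = inhibition of 50% or more, scaled per plate between neutral and stimulator controls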
aDG glyco act = alpha-DG glycosylation activation; activation, % at 10 µM; 360,000 compounds, 0.22% hits; AID 624168; Pro5-aDG cells, alpha-DG glycosylation AlphaScreen (IIH6); 0% Pro5, 100% B10-LARGE cell signal;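 active = activation of at least 8% versus controls, or a plate z-score of at least 8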;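 note: Pro5 are CHO cells carrying HIG-tagged alpha-DG that lacks glycosylation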
H9c2 protect = modulators protecting cardiomyocytes from myocardial damage; H9c2 cardiomyocytes, H2O2 injury protection, ATPLite, 2 h; protection from H2O2 cell death, % at 20 µM; 360,000 compounds, 0.63% hits;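 active = compounds giving at least 50% protection of heart cells from peroxide-induced death in the single-dose screen, raw or plate-pattern-corrected value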
aDG conf = alpha-DG glycosylation activation, confirmation; 600 compounds, 17% hits; Pro5-aDG cells, IIH6 AlphaLISA; scaled to LARGE-overexpressing B10 cells as 100%; shares compounds with aDG glyco act; activation, % at 10 µM (by protocol);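 active = activation of at least 7% in one or more replicates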;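 note: cells exposed to compound for two days before detection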
Of the large screens only hits and unclear results are named; the others gave an inactive call (follow-up assays come after a bar, where shown).

COc1ccccc1C(=O)Nc1ccc2c(c1)CCCN2C(=O)c1cccs1	none
CC(C)OC(=O)Nc1ccc2c(c1)N(C(=O)CCN1CCOCC1)c1ccccc1CC2	none
CC1(C(=O)NS(=O)(=O)c2ccc3ccccc3c2)CCN1C(=O)Cc1ccc(Cl)cc1Cl (stereo not given)	none (no result: Yeast superoxide, Mot1-301 SUMO)
N#Cc1ccccc1Cn1c(=O)n(-c2ccc(CC(=O)NCc3ccco3)cc2)c(=O)c2sccc21	aDG glyco act 10 | aDG conf inactive
COc1ccc(CCNC(=O)c2cc3c(=O)n4ccccc4nc3n(CCN3CCOCC3)c2=N)cc1	aDG glyco act 8.1 | aDG conf inactive
O=C(NCC1CCCO1)C1CCN(C2CCN(C(=O)CC3CCCC3)CC2)CC1 (stereo not given)	aDG glyco act 3.7 | aDG conf inactive
Cc1cc(CNC(=O)COc2cc(F)ccc2[N+](=O)[O-])c2ccccc2n1	aDG glyco act 8.2 | aDG conf inactive
Cc1cc(=O)oc2cc(OCC(=O)N3CCc4ccccc4C3)ccc12	aDG glyco act 4.2 | aDG conf inactive
COc1cc2[nH]c3c(=O)n4c(nc3c2cc1OC)SCCC4	aDG glyco act 31 | aDG conf 22
CCOC(=O)N1CCN(C(=O)c2cc(COc3ccc4ncccc4c3)on2)CC1	aDG glyco act 7.8 | aDG conf inactive
CC1(C)Cc2cccc(OCC(=O)OCc3nnc(-c4ccc([N+](=O)[O-])cc4)o3)c2O1	none
COc1ccccc1C(=O)Nc1ccc2c(c1)CCCN2C(=O)c1ccccc1	aDG glyco act 9.6 | aDG conf inactive
O=C(CCc1nc2ccccc2c(=O)[nH]1)NCCN1C(=O)S/C(=C\c2ccccc2Cl)C1=O	none
CCOC(=O)C1CCN(C(=O)c2cc(COc3ccc(OC)c4ccccc34)on2)CC1	none
CCC(C(=O)NCc1ccco1)N(C(=O)CNS(=O)(=O)c1ccc(F)cc1)c1ccccc1F (stereo not given)	aDG glyco act 3.5 | aDG conf inactive
COc1cccc(CN(C)C(=O)c2cccc(S(=O)(=O)N3CCN(c4ccc(F)cc4)CC3)c2)c1OC	aDG glyco act 3.5 | aDG conf inactive
COc1ccc(NC(=O)/C(C#N)=C\c2ccc(Br)o2)cc1	none
CCOC(=O)C1CCN(Cc2cc(C(C)C)c(O)c(C(C)C)c2)CC1	aDG glyco act 6.4 | aDG conf inactive
COc1cc(N)c2ncsc2c1	aDG glyco act 9.7 (no result: Yeast superoxide, Mot1-301 SUMO) | aDG conf inactive
CCCCCCCCn1ccc(=N)cc1	none
Cc1ccc(N(CC(=O)NC(C)c2ccccc2)S(=O)(=O)c2c(C)n[nH]c2C)cc1 (stereo not given)	aDG glyco act 5.6 | aDG conf inactive
O=C(/C=C/[C@H]1O[C@@H](n2cnc3c(NC(=O)c4ccccc4)ncnc32)[C@H](O)[C@@H]1O)NCCc1ccc(F)cc1	none (no result: Yeast superoxide, Mot1-301 SUMO)
COc1cccc2[nH]c3c(N4CCN(Cc5ccc6c(c5)OCO6)CC4)ncnc3c12	none (no result: FAS TE block, MPTP block, aDG glyco act, H9c2 protect)
O=C(Nc1nnc(S(=O)(=O)N2CCCC2)s1)c1cccc([N+](=O)[O-])c1	none
Cc1ccc(S(=O)(=O)Nc2nc3ccccc3nc2N2CCOCC2)cc1	none
CC(C)(C)C1CCN2CCC[C@](c3ccccc3)(C1)C2OCCCO (stereo not given in full)	none (no result: Yeast superoxide, Mot1-301 SUMO, H9c2 protect)
O=S1(=O)C[C@H](N2CCN(CC3CC3)CC2)[C@@H](COCc2ccccc2)N1	none (no result: Yeast superoxide, Mot1-301 SUMO)
CN(C)c1ccc(C(=O)OCC(=O)Nc2ccc(S(N)(=O)=O)cc2)cc1	aDG glyco act 6.0 | aDG conf inactive
O=C(CNc1cccc([N+](=O)[O-])c1)N/N=C/c1ccc([N+](=O)[O-])o1	aDG glyco act 19 | aDG conf 4.7
CCN1CCN(C2=C(NS(=O)(=O)c3ccc(NC(C)=O)cc3)C(=O)c3ccccc3C2=O)CC1	aDG glyco act 6.7 | aDG conf inactive
O=C(CCCCC(=O)NN=Cc1ccc(Cl)cc1)NN=Cc1ccc(Cl)cc1	none (no result: Yeast superoxide, Mot1-301 SUMO)
COc1ccc(C(=O)N2CCN(c3nc4cc(C)cc(C)c4cc3C#N)CC2)cc1	none (no result: Yeast superoxide, Mot1-301 SUMO)
O=C(N/N=C/c1ccc([N+](=O)[O-])o1)c1ccccc1-n1cccc1	aDG glyco act 3.3 | aDG conf inactive
CCOC(=O)C1CCN(C(=O)c2ccc(Cl)c(S(=O)(=O)N3CCOCC3)c2)CC1	none (no result: Mot1-301 SUMO)
CC(C)n1cc(CN2CCCC(C(=O)Nc3cccc(-c4cc5ccccc5[nH]4)c3)C2)cn1 (stereo not given)	aDG glyco act 8.8 | aDG conf 5.3
CCc1ccccc1NC(=O)CSc1nc2ccccc2nc1N1CCOCC1	aDG glyco act 13 | aDG conf inactive
c1cnc2nc3c4ccccc4c4ccccc4c3nc2c1	none (no result: Yeast superoxide, Mot1-301 SUMO)
Nc1nc(-c2cccnc2)nn1S(=O)(=O)c1ccccc1	aDG glyco act 7.2 | aDG conf inactive
CC(C)NC(=S)Nc1ccc(Oc2ccccc2)cc1	none
c1csc(Cn2nnnc2CN2CCN(c3nc4ccccc4s3)CC2)c1	aDG glyco act 6.0 (no result: Mot1-301 SUMO) | aDG conf 2.8
CC(C)C[C@@H](CO)N1CCN(CCCc2ccccc2)CCC1=O	none
CN(C)c1nc(Oc2ccc(=O)n(C)n2)nc(N2CCOCC2)n1	aDG glyco act 6.9 | aDG conf inactive
CCC(C(=O)NCc1ccco1)N(C(=O)CNS(=O)(=O)c1ccccc1)c1ccc(F)cc1 (stereo not given)	none
CC(C)NC(=S)N/N=C/C1=CCC2CC1C2(C)C (stereo not given)	none
CS(=O)(=O)c1ccc(Nc2nc(C(N)Cc3ccc(Cl)cc3)cs2)cc1 (stereo not given)	aDG glyco act 24 (no result: Yeast superoxide, Mot1-301 SUMO) | aDG conf 11
CC(C)COC(=O)NCCCOC(=O)Nc1ccccc1	none
Nc1nn(-c2ccccc2)c2ccc([N+](=O)[O-])cc12	none
OCC[C@H]1C[C@@H](O)[C@H](O)[C@]2(Cc3ccccc3CCO2)O1	none
O=C(Nc1cccc2ccccc12)c1ccc([N+](=O)[O-])s1	aDG glyco act 12 | aDG conf 5.7
OC[C@@H]1CN(Cc2ccco2)C[C@H](n2cnc3c(NCc4ccc(F)cc4)ncnc32)O1	none (no result: Yeast superoxide, Mot1-301 SUMO)
CN1CCN(c2ncnc3c2ncn3[C@H]2CN(Cc3ccc(-c4ccccc4)cc3)C[C@@H](CO)O2)CC1	aDG glyco act 9.6 (no result: Yeast superoxide, Mot1-301 SUMO) | aDG conf 9.8
CN(C)CCCNC(=S)N(CCCN(C)C)Cc1cc2cc3c(cc2[nH]c1=O)OCO3	none
O=C(N/N=C\c1ccccc1)c1ccccc1-n1cccc1	none
CC1(C(=O)N/N=C/c2ccc([N+](=O)[O-])o2)CC1(Br)Br (stereo not given)	aDG glyco act 4.6 | aDG conf inactive
CC(C)c1ccc(NC(=O)C2Cc3c(-c4ccc(Cl)cc4)ccnc3O2)cc1 (stereo not given)	aDG glyco act 5.0 (no result: Yeast superoxide, Mot1-301 SUMO) | aDG conf 6.5

Screening results as filed in PubChem BioAssay.
